# Source: PubChem BioAssay (EPA / NIEHS)
# Where “and” joins values, the source holds several entries; their conditions need not be identical. Equal values may be shown once. Inconclusive results are not listed. Some structures have more than one record in an assay (separate samples or runs), and their calls can disagree. Calls of active or inactive are those of the source. The calls were made as follows, unless noted: active = hit-call score of the fitted dose curve at least 0.9, where 1 is the maximum; inconclusive = response in the unintended direction; inactive = score below 0.9.
# Columns and labels:
# [1] = read-out: xenobiotic metabolism (CYP1A2), CYP1A2 (gene 1544); test: CLD_CYP1A2_24hr: CellzDirect (CLD) Gene Expression Assay for xenobiotic metabolism (CYP1A2) at 24 hours (AID 2283683)
# Outline: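 CYP1A2 mRNA induction measured by quantitative nuclease protection (chemiluminescent) in human primary hepatocytes 24 h after multi-concentration chemical dosing with daily fresh solutions. DMSO (0.2%) baseline; positive-direction fitting; morphology-based cytotoxicity noted.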
# [2] = read-out: Cytochrome P450 2C9 (Homo sapiens) (UniProt P11712); test: CLD_CYP2C9_24hr: CellzDirect (CLD) Gene Expression Assay for xenobiotic metabolism (CYP2C9) at 24 hours (AID 2283688)
# Outline: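 Induction of CYP2C9 mRNA was quantified by quantitative nuclease protection assay (chemiluminescence), gain of signal versus 0.2% DMSO vehicle, 24 h after dosing. Human primary hepatocytes (two donors) received fresh chemical daily at multiple concentrations; morphology-based cytotoxicity flagged yes/no.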
# [3] = read-out: Cytochrome P450 3A4 (Homo sapiens) (UniProt P08684); test: CLD_CYP3A4_24hr: CellzDirect (CLD) Gene Expression Assay for xenobiotic metabolism (CYP3A4) at 24 hours (AID 2283689)
# Outline: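 CYP3A4 mRNA induction read by quantitative nuclease protection (chemiluminescence) 24 hr after dosing. Cultured human hepatocytes (two donor preparations) treated daily, vehicle 0.2% DMSO; phase-contrast morphology annotates cytotoxicity.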
# [4] = read-out: alkyl and aryl transferase (GSTA2), GSTA2 (gene 2939); test: CLD_GSTA2_24hr: CellzDirect (CLD) Gene Expression Assay for alkyl and aryl transferase (GSTA2) at 24 hours (AID 2283693)
# Outline: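 GSTA2 transcript levels were quantified by quantitative nuclease protection assay in primary human hepatocytes 24 h after daily dosing with fresh solutions at multiple concentrations; 0.2% DMSO vehicle as baseline, cytotoxicity flagged morphologically.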
# [5] = read-out: glucuronosyltransferase (UGT1A1), UGT1A1 (gene 54658); test: CLD_UGT1A1_24hr: CellzDirect (CLD) Gene Expression Assay for glucuronosyltransferase (UGT1A1) at 24 hours (AID 2283696)
# Outline: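 UGT1A1 transcript induction was measured by quantitative nuclease protection assay (chemiluminescence) in human hepatocyte cultures 24 h after daily fresh dosing, with 0.2% DMSO as vehicle and baseline.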
# [6] = read-out: Cytochrome P450 2B6 (Homo sapiens) (UniProt P20813); test: CLD_CYP2B6_48hr: CellzDirect (CLD) Gene Expression Assay for xenobiotic metabolism (CYP2B6) at 48 hours (AID 2283699);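 also: actives raise transcript level above DMSO so potency reflects induction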
# Outline: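 CYP2B6 transcript induction, read by quantitative nuclease protection (S1 digestion, chemiluminescent detection) 48 h after dosing, is fitted upward against 0.2% DMSO. Cultured human liver primary cells, two donor preparations, received fresh chemical daily over multiple concentrations.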
# [7] = read-out: Cytochrome P450 2C9 (Homo sapiens) (UniProt P11712); test: CLD_CYP2C9_48hr: CellzDirect (CLD) Gene Expression Assay for xenobiotic metabolism (CYP2C9) at 48 hours (AID 2283701; active = hit-call score of the fitted dose curve at least 0.9, where 1 is the maximum; inactive = score below 0.9)
# Outline: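 mRNA level measured by quantitative nuclease protection (S1 digestion, chemiluminescent detection) in lysates of human primary hepatocytes exposed 48 h with daily re-dosing. Induction fitted positively versus 0.2% DMSO; morphology-based cytotoxicity flagged yes/no.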
# [8] = read-out: xenobiotic metabolism (CYP1A2), CYP1A2 (gene 1544); test: CLD_CYP1A2_48hr: CellzDirect (CLD) Gene Expression Assay for xenobiotic metabolism (CYP1A2) at 48 hours (AID 2283703)
# Outline: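 Cytotoxicity was flagged yes/no from morphology, while CYP1A2 transcript induction was detected by qNPA chemiluminescence after a 48-hour exposure. Human primary hepatocyte cultures from separate donors received fresh dosing solutions daily over two days, with 0.2% DMSO as vehicle and baseline.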
# [9] = read-out: xenobiotic metabolism (CYP1A1), CYP1A1 (gene 1543); test: CLD_CYP1A1_48hr: CellzDirect (CLD) Gene Expression Assay for xenobiotic metabolism (CYP1A1) at 48 hours (AID 2283705)
# Outline: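 CYP1A1 transcript measured by quantitative nuclease protection (chemiluminescent) 48 h after two daily treatments of human hepatocyte cultures, versus 0.2% DMSO. Morphology-based cytotoxicity flags accompany data; two donor preparations used.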
# [10] = read-out: Glyceraldehyde-3-phosphate dehydrogenase (Homo sapiens) (UniProt P04406); test: CLD_GAPDH_48hr: CellzDirect (CLD) Gene Expression Assay for Baseline Control (Glyceraldehyde 3-phosphate dehydrogenase) at 48 hours (AID 2283706);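 also: active means higher GAPDH mRNA than DMSO vehicle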
# Outline: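 GAPDH baseline-control readout: qNPA chemiluminescent mRNA quantitation in human liver primary cells 48 h after daily dosing on two consecutive days, vehicle 0.2% DMSO; gain of signal fitted against DMSO, cytotoxicity flagged by phase-contrast morphology.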
# [11] = read-out: glucuronosyltransferase (UGT1A1), UGT1A1 (gene 54658); test: CLD_UGT1A1_48hr: CellzDirect (CLD) Gene Expression Assay for glucuronosyltransferase (UGT1A1) at 48 hours (AID 2283709);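 also: actives increase expression relative to DMSO so potency refers to induction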
# Outline: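 Quantitative nuclease protection assay (chemiluminescent) for UGT1A1 mRNA at 48 h in human hepatocyte cultures from two donors, redosed daily with fresh solutions. Induction fitted relative to 0.2% DMSO; phase-contrast morphology annotated cytotoxicity.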
# [12] = read-out: HMG-CoA synthase (HMGCS2), HMGCS2 (gene 3158); test: CLD_HMGCS2_48hr: CellzDirect (CLD) Gene Expression Assay for HMG-CoA synthase (HMGCS2) at 48 hours (AID 2283711)
# Outline: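 mRNA induction read by qNPA chemiluminescence, 48 h after dosing. Cultured primary human liver cells (two donor preparations) received fresh compound daily over two days against 0.2% DMSO vehicle; morphology-based cytotoxicity noted alongside.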
# [13] = read-out: ABC Transporter (ABCB1), ABCB1 (gene 5243); test: CLD_ABCB1_48hr: CellzDirect (CLD) Gene Expression Assay for ABC Transporter (ABCB1) at 48 hours (AID 2283695)
# Outline: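 ABCB1 mRNA was measured by quantitative nuclease protection assay (chemiluminescence) 48 h after dosing. Human hepatocyte cultures from two separate donors received fresh dosing solutions daily for two days, with 0.2% DMSO as vehicle. Positive-direction fit against DMSO.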
# [14] = read-out: ABC Transporter (ABCB11), ABCB11 (gene 8647); test: CLD_ABCB11_48hr: CellzDirect (CLD) Gene Expression Assay for ABC Transporter (ABCB11) at 48 hours (AID 2283697)
# Outline: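 Induction of ABCB11 mRNA relative to 0.2% DMSO, measured at 48 h by qNPA chemiluminescence. Cultured human hepatocytes (two donors) received fresh dosing solutions at several concentrations on two consecutive days.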
# [15] = read-out: alkyl and aryl transferase (GSTA2), GSTA2 (gene 2939); test: CLD_GSTA2_48hr: CellzDirect (CLD) Gene Expression Assay for alkyl and aryl transferase (GSTA2) at 48 hours (AID 2283708);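 also: active means mRNA induction above DMSO vehicle baseline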
# Outline: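 GSTA2 mRNA quantified by qNPA chemiluminescence in human primary hepatocyte lysates after 48 h of daily fresh chemical dosing. Increases fitted against 0.2% DMSO vehicle baseline; cytotoxicity from morphology annotated yes/no.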
# [16] = CEETOX_H295R_MTT_cell_viability: Viability Assessment in the CeeTox HT-H295R MTT Assay (AID 2283718; active = hit-call score of the fitted dose curve at least 0.9, where 1 is the maximum; inactive = score below 0.9)
# Outline: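 Human H295R adrenal cells, prestimulated 48 h with 10 uM forskolin, were exposed 48 h to chemicals in 0.1% DMSO. Viability was measured in the same wells by MTT (0.5 mg/ml, 4 h, 37 C), absorbance 570/650 nm, as percent of controls.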
# [17] = STM_H9_CystineISnorm_perc: Stemina devTOX quickPredict H9 human embryonic stem cell (hESC)-based Assay for Cystine (CYSS) Metabolite Biomarker, Normalized (AID 2283713; active = hit-call score of the fitted dose curve at least 0.9, where 1 is the maximum; inactive = score below 0.9)
# Outline: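 Normalized cystine level in conditioned medium from the final 24h of a 72h treatment of pluripotent H9 cells (daily media and compound renewal). Quantified by UPLC-HRMS with C13-labeled internal standard; scaled to median of 0.1% DMSO vehicle wells.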
# [18] = STM_H9_OrnCyssISnorm_ratio: Stemina devTOX quickPredict H9 human embryonic stem cell (hESC)-based Assay for Ornithine (ORN):Cystine (CYSS) Ratio (AID 2283714)
# Outline: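 UPLC-HRMS of spent media: ORN/CYSS ratio of internal-standard-normalized percentages, DMSO (0.1%) baseline. Pluripotent H9 hESCs, 72h exposure, daily re-dosing with fresh media; last 24h media collected.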
# Sequence of Cytochrome P450 3A4 (Homo sapiens) (P08684 whole entry, looked up): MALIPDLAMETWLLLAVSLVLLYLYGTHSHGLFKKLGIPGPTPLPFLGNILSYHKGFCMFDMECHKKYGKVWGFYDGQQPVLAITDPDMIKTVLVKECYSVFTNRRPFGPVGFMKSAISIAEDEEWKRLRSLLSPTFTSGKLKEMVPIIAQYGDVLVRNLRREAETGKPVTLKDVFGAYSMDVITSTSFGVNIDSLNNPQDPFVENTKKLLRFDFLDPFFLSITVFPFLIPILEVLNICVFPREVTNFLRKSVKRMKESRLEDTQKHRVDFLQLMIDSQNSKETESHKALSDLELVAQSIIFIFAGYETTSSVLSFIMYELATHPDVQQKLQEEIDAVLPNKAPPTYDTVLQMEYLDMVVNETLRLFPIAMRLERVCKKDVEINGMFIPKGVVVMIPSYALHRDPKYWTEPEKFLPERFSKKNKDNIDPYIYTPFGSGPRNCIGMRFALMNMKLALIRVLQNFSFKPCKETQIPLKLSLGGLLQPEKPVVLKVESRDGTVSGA
# Sequence of Glyceraldehyde-3-phosphate dehydrogenase (Homo sapiens) (P04406 whole entry, looked up): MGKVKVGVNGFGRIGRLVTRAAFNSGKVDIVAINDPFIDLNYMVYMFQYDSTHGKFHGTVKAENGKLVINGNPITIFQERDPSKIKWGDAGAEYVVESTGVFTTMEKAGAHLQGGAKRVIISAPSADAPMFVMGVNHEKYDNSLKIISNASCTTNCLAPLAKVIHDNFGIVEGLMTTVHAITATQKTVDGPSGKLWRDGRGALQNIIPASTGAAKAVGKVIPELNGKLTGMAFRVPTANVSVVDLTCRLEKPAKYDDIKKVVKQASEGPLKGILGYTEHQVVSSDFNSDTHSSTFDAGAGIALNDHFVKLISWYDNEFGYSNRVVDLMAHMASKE
compound,measurement,setting,value
COC(=O)c1cccc(C)c1S(=O)(=O)NC(=O)Nc1nc(OCC(F)(F)F)nc(N(C)C)n1,AC50,[1],6.03 µM (active)
same,outcome,[2],inactive
same,AC50,[3],20 µM (active)
same,outcome,[4],inactive
same,outcome,[5],inactive
same,AC50,[6],5.1 µM (active)
same,outcome,[7],inactive
same,AC50,[8],5.82 µM (active)
same,AC50,[9],8.53 µM (active)
same,outcome,[10],inactive
same,outcome,[11],inactive
same,outcome,[12],inactive
CC1(C)C(C=C(Cl)Cl)C1C(=O)OCc1cccc(Oc2ccccc2)c1 (stereo not given),outcome,[1],inactive
same,outcome,[2],inactive
same,outcome,[3],inactive
same,outcome,[13],inactive
same,outcome,[5],inactive
same,outcome,[14],inactive
same,AC50,[6],3.87 µM (active)
same,outcome,[7],inactive
same,AC50,[8],9.51 µM (active)
same,outcome,[9],inactive
same,outcome,[10],inactive
same,outcome,[15],inactive
same,AC50,[11],3.97 µM (active)
same,outcome,[16],inactive
CCCN(CCC)C(=O)SCC,outcome,[1],inactive
same,outcome,[2],inactive
same,outcome,[3],inactive
same,outcome,[4],inactive
same,outcome,[13],inactive
same,outcome,[5],inactive
same,outcome,[14],inactive
same,AC50,[6],381 nM (active) and 209 nM (active)
same,outcome,[7],inactive
same,AC50,[8],6.32 µM (active)
same,outcome,[8],inactive
same,outcome,[10],inactive
same,outcome,[15],inactive
same,outcome,[11],inactive
same,outcome,[12],inactive
same,outcome,[16],inactive
CCOC(=O)NCCOc1ccc(Oc2ccccc2)cc1,outcome,[1],inactive
same,outcome,[2],inactive
same,outcome,[13],inactive
same,outcome,[5],inactive
same,AC50,[6],10.8 µM (active)
same,outcome,[7],inactive
same,outcome,[8],inactive
same,outcome,[9],inactive
same,outcome,[15],inactive
same,AC50,[11],20 µM (active)
CCCCC(CC)COC(=O)c1ccccc1C(=O)O (stereo not given),outcome,[1],inactive
same,outcome,[2],inactive
same,outcome,[13],inactive
same,outcome,[5],inactive
same,outcome,[14],inactive
same,AC50,[6],20 µM (active)
same,outcome,[7],inactive
same,outcome,[8],inactive
same,outcome,[9],inactive
same,outcome,[10],inactive
same,outcome,[15],inactive
same,outcome,[11],inactive
same,outcome,[12],inactive
same,AC50,[17],250 µM (active)
same,AC50,[18],283 µM (active)
same,outcome,[16],inactive
O=C(O)C1(C(=O)Nc2ccc(Cl)cc2Cl)CC1,AC50,[1],20 µM (active)
same,outcome,[3],inactive
same,outcome,[13],inactive
same,AC50,[5],20 µM (active)
same,outcome,[8],inactive
same,outcome,[9],inactive
same,outcome,[10],inactive
same,outcome,[11],inactive
same,outcome,[12],inactive
same,outcome,[17],inactive
same,AC50,[18],9.92 µM (active)
Cc1nn(C)c(Oc2ccccc2)c1C=NOCc1ccc(C(=O)OC(C)(C)C)cc1,AC50,[1],37.4 µM (active)
same,outcome,[3],inactive
same,outcome,[4],inactive
same,outcome,[13],inactive
same,outcome,[5],inactive
same,outcome,[9],inactive
same,outcome,[10],inactive
same,outcome,[15],inactive
same,outcome,[12],inactive
same,AC50,[17],0.128 µM (active)
same,AC50,[18],0.0589 µM (active)
C#CCOC(=O)[C@@H](C)Oc1ccc(Oc2ncc(Cl)cc2F)cc1,outcome,[1],inactive
same,outcome,[3],inactive
same,outcome,[13],inactive
same,outcome,[5],inactive
same,outcome,[14],inactive
same,outcome,[6],inactive
same,outcome,[7],inactive
same,outcome,[8],inactive
same,outcome,[10],inactive
same,outcome,[15],inactive
same,outcome,[11],inactive
same,outcome,[12],inactive
same,AC50,[17],11.1 µM (active)
same,AC50,[18],86.9 µM (active)
same,outcome,[16],inactive
